Source: PubChem (The Scripps Research Institute Molecular Screening Center)
Shown are actives, neighbours in structure and some others; about 5.7% of the full set was active somewhere.
hcDAF12 agonist = H. contortus DAF-12 activation, primary screen; HEK293 hcDAF-12 lit1-tk-luc reporter, luminescence; 0% DMSO, 100% Δ7-dafachronic acid; activation, % at 6.8 µM; actives 1.4% (n = 370,000); AID 652067;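 active = activation above the mean of all tested compounds plus 3 SD, cut at about 5.5% in these data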;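 also: 100% = response to 3 µM Δ7-dafachronic acid high control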
DAX1 inh-1 = inhibits human nuclear receptor DAX1; P51843; HEK293 Gal4-DAX1 luciferase reporter, luminescence; inhibition, % at 6.75 µM; actives 0.99% (n = 340,000); AID 504766;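 active = inhibition above the mean over all tested compounds plus 3 SD, cut at about 4.2% in these data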;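 also: 0% = DAX1-transfected cells with DMSO and 100% = empty-vector control cells with DMSO; inhibition shows as a rise in luminescence from relieved DAX1 repression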
DAX1 inh-2 = inhibitors of DAX1 repression of SF-1 activated StAR promoter | HEK293T StAR-luciferase reporter, SF-1/DAX-1 repression relief | inhibition, % at 6.8 µM | actives 1.1% (n = 370,000) | AID 652010;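 active = inhibition above the mean over all tested compounds plus 3 SD, cut at about 3.6% in these data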;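 also: 0% = DAX-1 cells with DMSO and 100% = cells lacking DAX-1 with DMSO; higher inhibition means more luminescence from relief of DAX-1 repression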
hgDAF12 agonist = hgDAF-12 agonism, primary luciferase screen; HEK293 GAL4-hgDAF12 UAS-luciferase reporter, agonist luminescence; normalized to butyrate control; activation, % at 6.8 µM; actives 1.8% (n = 370,000); AID 687014;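 active = activation above a cutoff set at the mean of all screened compounds plus 3 SD, cut at about 10% in these data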;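 also: 0% = DMSO wells and 100% = sodium butyrate wells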
AHR activator = human AHR activation; activation, % at 5 µM; actives 2.5% (n = 320,000); P35869; AHR-responsive luciferase reporter cells, luminescence; in the data active = activation above about 47%;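 also: 0% = vehicle wells and 100% = reference agonist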
Target sequence (P35869 whole entry, looked up): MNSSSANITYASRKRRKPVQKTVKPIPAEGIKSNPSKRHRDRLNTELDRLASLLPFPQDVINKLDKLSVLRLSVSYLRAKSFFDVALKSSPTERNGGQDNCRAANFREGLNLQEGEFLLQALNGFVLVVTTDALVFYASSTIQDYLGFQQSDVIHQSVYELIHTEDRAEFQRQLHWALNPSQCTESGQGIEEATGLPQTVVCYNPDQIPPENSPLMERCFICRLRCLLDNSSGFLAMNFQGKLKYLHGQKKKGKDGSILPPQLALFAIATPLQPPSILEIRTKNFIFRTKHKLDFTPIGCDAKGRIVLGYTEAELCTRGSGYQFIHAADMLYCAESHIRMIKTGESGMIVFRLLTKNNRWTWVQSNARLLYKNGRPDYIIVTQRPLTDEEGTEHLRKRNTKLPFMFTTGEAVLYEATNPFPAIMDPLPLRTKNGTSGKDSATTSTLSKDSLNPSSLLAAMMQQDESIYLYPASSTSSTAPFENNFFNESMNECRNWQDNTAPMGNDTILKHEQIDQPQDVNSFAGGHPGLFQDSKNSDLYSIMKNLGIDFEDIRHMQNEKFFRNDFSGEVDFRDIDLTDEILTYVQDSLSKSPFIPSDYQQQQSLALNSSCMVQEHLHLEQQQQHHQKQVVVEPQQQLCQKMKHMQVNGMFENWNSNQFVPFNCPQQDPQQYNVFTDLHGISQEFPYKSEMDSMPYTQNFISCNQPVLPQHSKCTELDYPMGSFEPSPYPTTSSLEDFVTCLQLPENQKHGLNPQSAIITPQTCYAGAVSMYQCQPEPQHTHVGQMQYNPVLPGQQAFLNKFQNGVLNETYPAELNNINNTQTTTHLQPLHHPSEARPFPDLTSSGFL
ssDAF-12 act = activates DAF-12 receptor from parasite S. stercoralis | HEK293 ssDAF-12/GRIP1 lit1-tk-luc reporter, luminescence; % of 3 µM dafachronic acid response | activation, % at 6.8 µM | actives 1% (n = 370,000);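 active = activation above the mean over all tested compounds plus 3 SD, cut at about 0.9% in these data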;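 also: 0% = DMSO-only wells and 100% = 3 µM delta7-dafachronic acid wells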
AHR act cf = human AHR activation, confirmation | shares compounds with AHR activator | human cells, AHR-responsive luciferase reporter, luminescence | activation, % at 9 µM | actives 87% (n = 2,300); in the data active = activation above about 49%;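 also: HepG2 hepatoma cells carrying a DRE-driven firefly luciferase reporter; 0% = vehicle wells and 100% = reference agonist wells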
PXR counter = activates human PXR in AHR activator counter-screen; cell-based PXR reporter, luciferase luminescence; actives 88% (n = 2,300); activation, % at 11.6 µM; shares compounds with AHR activator; in the data active = activation above about 11%;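 also: human hepatoma DPX-2 cells expressing full-length human PXR; 0% = DMSO and 100% = reference agonist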
* hit, by the source's call; . = no result given.

SMILES	hcDAF12 agonist	DAX1 inh-1	DAX1 inh-2	hgDAF12 agonist	AHR activator	ssDAF-12 act	AHR act cf	PXR counter
Cc1ccc(S(=O)(=O)N(C)C)cc1NC(=S)N(C)C1CCN(C)CC1	-1	1	0	-2	2	-1	.	.
Clc1ccc2[nH]c(-c3ccccc3)cc2c1	2	1	1	9	115*	0	138*	17*
CCOc1ccc(CCNC(=O)COC(=O)c2ccc(C)c([N+](=O)[O-])c2)cc1OCC	0	1	-1	-2	-1	-1	.	.
O=C(NC1CC1)C1=C[C@H](c2ccc(C(F)(F)F)cc2)C[C@H](OCCCCO)O1	-1	1	1	-1	100*	-1	46	14*
C/C(CC(=O)Nc1cc(Cl)ccc1Cl)=N\NC(=O)c1ccco1	4	1	2	8	91*	0	12	16*
COCCNC(=S)N/N=C/c1ccc(-c2ccc([N+](=O)[O-])cc2)o1	2	-1	-2	2	128*	1	89*	11*
COC(=O)c1ccc(NC(=O)c2nc(S(=O)(=O)Cc3cccc(C)c3)ncc2Cl)cc1	-4	0	-2	-9	4	-1	.	.
COc1ccc(NC2=C(c3ccc(OC)cc3)C(=O)c3ccccc32)cc1	-3	-2	-1	-2	23	-1	.	.
Cc1nc(SCc2nc3ccccc3[nH]2)c2oc3cc([N+](=O)[O-])ccc3c2n1	3	1	0	3	26	-1	.	.
O=C(NCc1ccc(F)cc1)c1cc(-c2ccccn2)nc2ccc(S(=O)(=O)N3CCOCC3)cc12	1	2	2	0	.	-1	.	.
COc1ccc(/C=C2\SC(=N)N(c3nccs3)C2=O)cc1OC	-2	-2	-2	-5	85*	-1	53*	17*
O=C(CCCCl)Nc1nc(-c2ccc3c(c2)OCCO3)cs1	5	2	1	10	-7	0	.	.
Cc1c(C)n(C(=O)CN2CCC(C)CC2)c2ccccc12	1	-1	0	1	83*	-1	53*	15*
COc1ncnc2c1ncn2CCCNCc1ccc2c(c1)OCO2	2	2	0	-1	.	-1	.	.
CN1CCN(c2ccc(Cl)cc2NC(=O)C2COc3ccccc3O2)CC1 (centres undefined)	3	1	0	-2	108*	-1	90*	30*
COc1ccc(OC)c2sc(NC(=O)C3=COCCO3)nc12	1	0	-1	3	98*	-1	88*	6
COc1ccc(OC)c2sc(NC(=O)CCS(=O)(=O)c3ccccc3)nc12	0	0	0	-2	115*	-1	63*	24*
Cc1ccc(-c2[nH]c(-c3ccccc3)nc2SCC(=O)NCC2CCCO2)cc1 (centres undefined)	1	-1	-2	-2	93*	-2	91*	110*
CC(NC(=O)c1ccc(Br)o1)C1CCCO1 (centres undefined)	-1	0	0	1	-1	-1	.	.
O=C1c2cccc3cccc(c23)C(=O)N1CCN1CCN(CC(O)COc2ccccc2)CC1 (centres undefined)	-1	-1	0	0	87*	-1	59*	16*
CCNC(=S)Nc1ccc(Cl)c([N+](=O)[O-])c1	-2	-1	-1	-1	99*	-2	50*	18*
O=C(NCc1ccccn1)Nc1ccc(F)cc1F	0	-1	0	-2	3	-1	.	.
Cc1cc(C(F)(F)F)n2nc(-c3sccc3-n3cccc3)cc2n1	-1	0	0	8	103*	1	113*	44*
CCOc1cccc2sc(NC(=O)c3ccc(Br)s3)nc12	-3	-1	0	0	97*	-1	20	13*
Cc1cc(=O)oc2cc(OCC(=O)Nc3nnc(CC(C)C)s3)ccc12	-2	0	0	-3	-4	-1	.	.
